Records with an inconclusive call do not appear. Unmarked numbers belong to inactive results. The source made the active and inactive calls. The call rests on the fitted dose curve.
Assay: cAMP Responsive Elements (CRE) small molecule agonists, cell-based qHTS assay (AID 1963590)
Settings: CRE-bla HEK293T, beta-lactamase FRET ratio, 3 h; series mostly up to 92.4 µM; activation: at the top concentration
In short: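 CRE-bla HEK 293T cells, 2,000/well in DMEM with 10% dialyzed FBS and 25 mM HEPES, pre-incubated 18 h at 37 C, then exposed to compound 3 h at 37 C. Beta-lactamase reporter read with LiveBLAzer B/G FRET substrate after 2 h at room temperature.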
On the % scale 0 is the no-effect control and ±100 the full control effect.

Row | SMILES | activation | Potency
1 | CC(C)[N+](C)(CCC(C(N)=O)(c1ccccc1)c1ccccc1)C(C)C | -0.0322% [at 42.5 µM] | 
2 | O=C(Cl)CCl | -1.79% | 
3 | COC(=O)c1ccccc1N |  | inactive
4 | CN(C)NC(=O)CCC(=O)O |  | inactive
5 | CN(C)C(=O)C(c1ccccc1)c1ccccc1 |  | inactive
6 | ClCc1ccccn1 |  | inactive
7 | CCCOC(=O)c1ccccc1C(=O)OCCC |  | inactive
8 | Cc1ccc(N)c(N)c1 |  | inactive
9 | N#CC1(N=NC2(C#N)CCCCC2)CCCCC1 | 2.28% | 
10 | C=C(C)C(=O)OCC(CC)CCCC (stereo not given) |  | inactive
11 | O=C(CCN1CC1)OCC(CO)(COC(=O)CCN1CC1)COC(=O)CCN1CC1 | 0.526% | 
12 | CCCCOC(=O)c1ccccc1C(=O)OCCCC |  | inactive
13 | CC(O)CN(CC(C)O)CC(C)O (stereo not given) |  | inactive
14 | CN(N=O)C(N)=O | 0.0195% | 
15 | CCOC(=O)c1cncn1C(C)c1ccccc1 (stereo not given) | 1.01% [at 42.5 µM] | 
16 | CCN(CC)c1ccccc1 | -2.37% | 
17 | CCOc1nc(F)cc2nc(S(=O)(=O)Nc3c(Cl)cccc3Cl)nn12 | -1.46% | 
18 | O=[N+]([O-])c1ccccc1O |  | inactive
19 | Nc1ccc(N=Nc2ccc(-c3ccc(N=Nc4c(S(=O)(=O)O)cc5cc(S(=O)(=O)O)c(N=Nc6ccccc6)c(O)c5c4N)cc3)cc2)c(N)c1 | 2.67% [at 42.5 µM] | 
20 | c1ccc(P(c2ccccc2)c2ccccc2)cc1 |  | inactive
21 | CCCCCBr | -0.0661% | 
22 | c1ccc2c(c1)sc1ccccc12 |  | inactive
23 | COc1ccc2c3c1O[C@H]1[C@H](O)CC[C@H]4[C@@H](C2)N(C)CC[C@@]341 | 0.0449% | 
24 | CN(C)CCc1c[nH]c2cccc(OP(=O)(O)O)c12 | 0.504% | 
25 | CC(Cl)C(=O)O (stereo not given) | -1.65% | 

— PubChem BioAssay (Tox21)
